Our source for the outcome and activation values is PubChem BioAssay (Tox21).

Values without a mark were called inactive. The source made the active and inactive calls. The call rests on the fitted dose curve.
On the % scale 0 is the no-effect control and ±100 the full control effect.

The nature of the experiment: G protein-coupled receptor (GPCR) small molecule agonists, calcium flux assay: HEK293 wild type cell line counter screen (AID 1920065). The following applies: HEK293 WT calcium flux, fluorescence, agonist mode; series mostly up to 57.6 µM. The source says: U.S. Tox21 Program National Center for Advancing Translational Sciences [NCATS] Division of Preclinical Innovation [DPI] U.S. Environmental Protection Agency [EPA] National Institutes of Environmental Health Sciences [NIEHS] National Toxicology Program [NTP] U.S. Food and Drug Administration [FDA] Assay overview: The increased intracellular calcium release that occurred upon G protein-coupled receptor (GPCR) activation led to the frequent use of calcium flux assays to detect GPCR activation. For the purpose of studying and screening compounds that may activate GPCR, receptor-overexpressing models were typically generated using Hek293 wild-type (WT) cells. In order to eliminate the compounds that may have induced calcium release for non-specific activation, a counter-assay utilizing calcium flux on Hek293 WT cells was performed. The data were formulated in order to serve as a control for any calcium flux detection utilizing Hek293 cells with either GPCR overexpression or gene modification. The procurement of Hek293 WT cells from ATCC. Fluorescence intensity can be utilized to determine the activation of the compound in a calcium flux assay. As a counter control, this cell line was utilized to screen the Tox21 10K compound library.
Assay Protocol Summary: Hek293 cells were dispensed at 1500cells/4uL/well in 1536-well black wall/clear bottom plates using a multidrop dispenser. After the assay plates were incubated at a 37 C/5% CO2 incubator for 18 hours, 4 uL of Calcium Dye Solution was added to each well. The plates were incubated at 37 C for 1 hour. For agonist mode, 23 nL of compounds dissolved in DMSO, positive control (ATP) or DMSO only was transferred to the assay plate by a pin tool station. The fluorescence intensity in the plates was measured using FDSS 7000EX kinetic plate reader with a filter set of Ex/Em=480/540 for 3 min at 1 sec intervals. Each test compound was measured at 15 concentrations and in triplicates.
In general terms: Calcium assays in cells follow changes in intracellular calcium, usually with a dye or a luminescent sensor.
`C[C@H]1O[C@H](O[C@H]2[C@H](O)[C@@H](O)[C@@H](O[C@H]3[C@H](O)[C@@H](O)[C@H](O)O[C@@H]3CO)O[C@@H]2CO)[C@H](O)[C@@H](O)[C@@H]1N[C@H]1C=C(CO)[C@@H](O)[C@H](O)[C@H]1O`: the result was inactive. On to `CCCCCCCCCCCCS(=O)(=O)Cl`, for which the activation is -1.76% [at 11.8 µM]. For the compound `CCCCCCCCCCCCCCCCCC#N`, the outcome was inactive. Still for that read-out and setting: the value for `Cc1c(Cl)cccc1Nc1ccccc1C(=O)O` was “inactive”; that for `CCCCN(C)C` was “inactive”. `O=C(CCCCCCCCc1cccnc1)N1CCC(C=C(c2ccccc2)c2ccccc2)CC1`: the outcome was inactive. As to `N#Cc1ccc(C/C(=N/NC(=O)Nc2ccc(OC(F)(F)F)cc2)c2cccc(C(F)(F)F)c2)cc1`, the result was inactive. On the same count and under the same terms, the value for `CC(C)=CCC/C(C)=C/CC/C(C)=C/CCC(=O)OC/C=C(\C)CCC=C(C)C` was “inactive”; that for `Cc1ccc2c(c1)c1c3n2CCNC3CCC1` (stereo not given) was “inactive”; that for `Cc1ccc(N(CCO)CCO)cc1` was “inactive”.

For the compound `CN1CCN(c2c(F)cc3c(=O)c(C(=O)O)cn4c3c2SCC4)CC1`, the outcome was inactive. The same measure, in the same setting: the value for `CC(C)(C)OC(=O)N1C[C@@H](F)C[C@H]1C(=O)O` was “inactive”; that for `CC(C)Cc1ccc(C(C)C(=O)OCc2ccccn2)cc1` (stereo not given) was “inactive”; that for `COc1ccc(C(=O)N2CCN(CC(=O)N3CCOCC3)CC2)cc1` was “inactive”. The same measure, in the same setting: the value for `ClC(Cl)(Br)Br` was “inactive”. As for `CC1(C)S[C@@H]2[C@H](NC(=O)Cc3ccccc3)C(=O)N2[C@H]1C(=O)O` (tested in a mixture with another compound), the outcome was inactive. On to `NCCCCCC(=O)O`, for which the result was inactive. On the same count and under the same terms, the value for `CC1=CC[C@H](C(C)C)C=C1` was “inactive”; that for `CC(C)(c1cc(Br)c(OCCO)c(Br)c1)c1cc(Br)c(OCCO)c(Br)c1` was “inactive”. The same measure, in the same setting: the value for `CC1CCCCC1` was “inactive”.

Turning to `Cc1cc(C)c(C=O)c(C)c1`, the outcome was inactive. Same read-out and setting: the result for `O=C(CO)[C@@H](O)[C@H](O)[C@H](O)CO` reads “inactive”; that for `O=c1[nH]cnc2ccccc12`, “inactive”; that for `OC(CCCN1CCCCC1)(c1ccccc1)c1ccccc1`, “inactive”.

Regarding `CC(CCc1ccccc1)NCC(O)c1ccc(O)c(C(N)=O)c1` (stereo not given), the result was inactive. As to `CCN(O)CC`, the outcome was inactive. In the case of `CN1CCCC(n2nc(Cc3ccc(Cl)cc3)c3ccccc3c2=O)CC1` (stereo not given), the result was inactive. The same measure, in the same setting: the result for `CC[N+](CC)(CCNC(=O)C(=O)NCC[N+](CC)(CC)Cc1ccccc1Cl)Cc1ccccc1Cl` reads “inactive”. Consider `CC12CCC(CC1=O)C2(C)C` (stereo not given), for which the result was inactive.

Regarding `CCCCCCC(=O)OCC`, the result was inactive. `CCN(CC)CC(=O)Nc1c(C)cccc1C(=O)OC`: the result was inactive. Consider `C=CC(=O)OCCOCC(CC)(COCCOC(=O)C=C)COCCOC(=O)C=C`, for which the result was inactive.

Turning to `CC(C)=NNC(N)=S`, the outcome was inactive.

Take `CCCCN(CCCC)C(=O)N(CCCC)CCCC`: the outcome was inactive. Still for that read-out and setting: the value for `Oc1ccc2c(c1)OCO2` was “inactive”.

Consider `CCC(Cc1ccccc1)(C(=O)c1ccc(N2CCOCC2)cc1)N(C)C` (stereo not given), for which the result was inactive. Same read-out and setting: the result for `CC1CCc2cc(F)cc3c(=O)c(C(=O)O)cn1c23` (stereo not given) reads “inactive”; that for `C=CCCCC`, “inactive”. Consider `O=[N+]([O-])c1ccc2[nH]ncc2c1`, for which the result was inactive. Same read-out and setting: the result for `CC(=O)OCC(=O)[C@@]1(O)CCC2C3CCC4=CC(=O)CC[C@]4(C)C3[C@@H](O)C[C@@]21C` (stereo not given in full) reads “inactive”.
